USP30 block: human USP30 deubiquitinase inhibition | Q70CQ3 | purified USP30, Ub-rhodamine cleavage fluorescence | inhibition, % at 25 µM | actives 5.3% (n = 47,000) | AID 1645860
Target sequence (Q70CQ3 whole entry, looked up): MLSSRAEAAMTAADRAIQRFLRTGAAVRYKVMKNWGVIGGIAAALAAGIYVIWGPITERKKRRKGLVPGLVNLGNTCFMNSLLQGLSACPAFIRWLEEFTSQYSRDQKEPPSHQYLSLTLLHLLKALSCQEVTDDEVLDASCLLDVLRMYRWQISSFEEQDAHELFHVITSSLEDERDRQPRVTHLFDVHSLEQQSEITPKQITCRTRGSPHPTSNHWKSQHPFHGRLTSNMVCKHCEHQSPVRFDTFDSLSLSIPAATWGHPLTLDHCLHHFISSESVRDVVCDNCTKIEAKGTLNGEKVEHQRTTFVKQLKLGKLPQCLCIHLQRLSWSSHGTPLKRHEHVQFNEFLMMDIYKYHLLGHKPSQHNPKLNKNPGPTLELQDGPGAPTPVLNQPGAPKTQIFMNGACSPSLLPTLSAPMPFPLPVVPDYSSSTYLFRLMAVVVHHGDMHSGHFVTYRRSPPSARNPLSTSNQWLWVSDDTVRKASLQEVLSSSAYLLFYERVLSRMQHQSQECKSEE
USP28 block: inhibitors of human USP28 deubiquitinase. Q96RU2. purified USP28, Ub-rhodamine cleavage fluorescence, 30 min. inhibition, % at 25 µM. actives 3% (n = 47,000). AID 1645857
USP17 inh: human USP17-like deubiquitinase inhibition; purified USP17, Ub-rhodamine cleavage fluorescence, 3 h; inhibition, % at 50 µM; actives 6.5% (n = 47,000); A8MUK1; AID 1645855
Of the large screens only hits and unclear results are named; the others gave an inactive call. Rows were chosen to be rich in hits. Some 11% of all compounds tested hit in one or more screens of this group. No stated cut-off is given here; in the data, active means inhibition above about 30%; inactive means the rest.

O=C(NC1CCN(Cc2ccccc2)CC1)c1cc(-c2cccnc2)n[nH]1	none (no result: USP30 block, USP28 block)
CCOC(=O)c1cc(-c2ccccc2)sc1NC(=O)c1ccccc1Cl	none
CCC(=O)Nc1ccc(-n2cnc(C(=O)NC3CC3)c2)nc1	none
CN1C(=O)OC[C@@H]2CCN(C(=O)Nc3ccc(Cl)cc3)C[C@H]21	none
Cn1c2ccccc2c(=O)c2c(=O)n(-c3ccccc3)c(-c3ccc(Cl)cc3)nc21	none
COC(=O)c1cc2c(ccn2C)n1CC(=O)N1CCCC1	none
CC(=O)c1ccc(NC(=O)c2ccc(N3CCCCS3(=O)=O)cc2Cl)cc1	USP17 inh 52
Cc1cccc(/C=C/c2nc3ccc([N+](=O)[O-])cc3s2)c1	USP17 inh 43
Cc1nc2ccccc2n1CC(=O)N1CC=C(n2c(C)nc(=O)c3ccccc32)CC1	none
Cc1ccccc1NC(=O)C(C)c1c(C)n[nH]c1C (centres undefined)	none
Cc1ccc(CC(=O)NCC(=O)Nc2nc3ccccc3[nH]2)cc1	USP17 inh 45
Cc1nnc2ccc(-c3ccc(NS(=O)(=O)c4ccccc4F)cc3)nn12	USP17 inh 43
Cn1c(=O)n(C2CCN(Cc3ccc(C#N)cc3)CC2)c2ncncc21	none
Cc1ncc(C(=O)N2CC[C@H]3NC(=O)c4ccccc4OCC/C=C/C[C@H]3C2)cn1	none
CCC(C)C1C(=O)N2NCCCC2C(=O)N2NCCCC2C(=O)N(C)C(Cc2ccccc2)C(=O)N2CCCC2C(=O)NC(Cc2ccccc2)C(=O)N1O (centres undefined)	none
O=C(NCc1cccs1)c1cc(OCc2ccccc2)nc2ccccc12	none
C[C@H]1CCN(C(=O)CN)[C@@H](Cc2ccccc2)c2nc3ccccc3n21	none
CCNC(=O)c1ccc(N2CCNCC2)c(NS(=O)(=O)c2cc(C)ccc2C)c1	none
O=C(COc1ccc2c(c1)CCC2)Nc1ccc2c(c1)CCC2	USP17 inh 59
Cc1nn(-c2ccccc2)c(C)c1C(=O)OC(C)C(=O)Nc1cc(C(F)(F)F)ccc1Cl (centres undefined)	none
Cc1ccc(NC(=O)C(CC(C)C)NC(=O)c2ccc(C34CC5CC(CC(C5)C3)C4)cc2)nc1 (centres undefined)	none
COc1ccc(C(=O)Nc2ccc(Cn3cncn3)cc2)cc1F	USP28 block 35
CCc1cccc(CC)c1NC(=O)COC(=O)c1cc2cccc(OC)c2oc1=O	USP30 block 39, USP17 inh 90
Cc1cccc(NC(=O)c2ccc3c(c2)N(S(C)(=O)=O)CC3)c1	none
Cc1ccc(NCc2cc3c(-c4cccc(F)c4)nn(-c4ccccc4)c3[nH]c2=O)cc1C	none
COC(=O)CCSc1nc2cc(OC)c(OC)cc2c(=N)n1Cc1cccc(C(F)(F)F)c1	none
O=C(Cc1ccc(-n2c(=O)c3ccccc3n(CC(=O)Nc3cc(F)ccc3F)c2=O)cc1)NCC1CCCO1 (centres undefined)	none
O=C(C1CCC(=O)N1S(=O)(=O)c1ccccc1)N1CCN(c2ccccc2)CC1 (centres undefined)	none
COc1ccc(NC(=O)c2cc(S(=O)(=O)N(C)C)ccc2N2CCCC2)cc1Cl	none
CCC(CC)C(=O)N1C[C@@H]2CCN(c3cccnc3)C[C@@H]2C1	none
O=C(COc1ccccc1)Nc1ccc(-c2nc3cnccc3o2)c(O)c1	none
CCC(C)[C@H](NC(=O)N1CCn2c1nc1ccccc12)C(=O)NCCc1ccccc1 (some centres undefined)	USP30 block 30, USP17 inh 35
O=c1[nH]c2c(cc1CNc1ccc(Cl)cc1)c(-c1cccc(F)c1)nn2-c1ccccc1	USP17 inh 38
Cn1c2ccccc2c(=O)c2c(=O)n(-c3cccc(Cl)c3)c(-c3cccs3)nc21	USP17 inh 30
CCN1C(=O)[C@H]2CN(CC(C)C)C[C@H]2C12CCN(C(=O)c1ccccc1)CC2	none
COc1ccc(NC(=O)C2CCCN(S(=O)(=O)N3CCCCCC3)C2)cc1OC (centres undefined)	none
COc1ccc(NC(=O)C2CC2)cc1NS(=O)(=O)c1ccc(F)cc1	none
COc1ccc(C(=O)N(Cc2ccccc2)C(C)(C)c2ccccc2)c(OC)c1	USP30 block 44
COc1ccc(NS(=O)(=O)c2cc(NC(=O)C3CC3)ccc2N2CCCCC2)cc1	none
COC(=O)c1ccc(NC(=O)CSc2nnc(Cc3cccn3C)n2-c2ccc(OC)cc2)cc1	none
CCNC(=O)c1cccc(Nc2c(-c3ccc(OC)cc3)nc3cnccn23)c1	none
Cc1cccc(C(=O)Nc2ccc(NC(=O)COc3ccccc3Cl)cc2)c1	none
CCOC(=O)c1ccc(N2C(=O)C=C(N3CCN(CCO)CC3)C2=O)cc1	none (no result: USP17 inh)
CC(=O)c1ccc(NC(=O)C2CCN(S(=O)(=O)c3cccnc3)CC2)cc1	USP30 block 35.2
CC(=O)Nc1cccc(NC(=O)COc2cccc3ccc(N4CCCC4)nc23)c1	USP17 inh 53
C[C@]12C(=O)N(Cc3ccco3)CC(=O)N1CC(c1ccc(Br)cc1)c1c2[nH]c2ccccc12 (some centres undefined)	USP17 inh 34
Cn1c2ccccc2c(=O)c2c(=O)n(C3CCCCC3)c(-c3ccc([N+](=O)[O-])cc3)nc21	none
COc1ccc(CCNc2c(C)c(C)nc3cc(-c4nccn4C)nn23)cc1OC	none
Cc1ccc2c(c1)c(=O)c(C(=O)c1ccccc1)cn2CC(=O)Nc1ccccc1	USP17 inh 59.2
Cc1ccc2c(c1)CCCN2C(=O)c1c(C)nn(-c2ccc(F)cc2)c1C	none
O=C(NCCCN1CCCC1)c1cccc(Cl)c1	none
Cc1cc(NC(=O)Cn2c(=O)n(CCCC(=O)NC3CCCC3)c(=O)c3cc(Cl)ccc32)n[nH]1	none
COc1ccc(-c2nn3c(c2C)NC(=O)CC3C(=O)Nc2ccc3c(c2)OCO3)cc1 (centres undefined)	USP30 block 38
O=C(C1CCCCC1)N1CCC[C@@H]1Cn1nnc(-c2cccnc2)n1	none
O=c1c2c(-c3ccccc3)csc2ncn1Cc1ccc2c(c1)OCO2	USP28 block 39.8
Cc1ccc(CSc2nc3c(c(N4CC(C)OC(C)C4)n2)CCCC3)cc1 (centres undefined)	none
O=C(NCCn1ccc2ccccc21)c1cc2ccccc2oc1=O	USP17 inh 68.4
CC(Oc1ccccc1F)C(=O)Nc1noc(-c2ccccc2)n1 (centres undefined)	none
COc1cc(CN2CCN(Cc3c[nH]c4ccccc34)CC2)cc(OC)c1OC	none
O=C(Nc1ccc(F)cc1Cl)c1cnc(N2CCN(c3ccccn3)CC2)c2ccccc12	none
CC(=O)Nc1ccc(C(=O)N2Cc3ccccc3CN3C(=O)NC(=O)C3C2)cc1 (centres undefined)	none
CC(C)c1ccc(NC(=O)Cn2cnc3c(nc4n3CCCCC4)c2=O)cc1	none
Cc1ccc(CNC(=O)c2nc(-c3cn(-c4ccccc4)nc3C)no2)cc1	none
CN1C(=O)COc2ccccc2CCCC[C@@H]2[C@H]1CCCN2S(=O)(=O)N1CCOCC1	USP30 block 31
O=C(NCC1CCCO1)c1cc2c(=O)n3ccccc3nc2n1Cc1ccccc1 (centres undefined)	none
COc1ccc(Cl)cc1NC(=O)COC(=O)c1cc2ccccc2oc1=O	none
CCc1ccccc1NC(=O)CN1C(=O)CSc2ncccc21	none
Cc1cc(C)c(NC(=O)COc2nncc3ccccc23)c(C)c1	none
CCc1cc(C2CCCN2C(=O)c2cc(-c3ccc(OC)cc3)no2)on1 (centres undefined)	none
CCc1ccccc1NC(=O)Cn1c(SCc2ccc(F)cc2)nc2cccnc21	USP30 block 57, USP28 block 43, USP17 inh 86
Cc1ccccc1NC(=O)C1CCN(S(=O)(=O)c2ccc3c(c2)OCCCO3)CC1	USP30 block 74.1, USP17 inh 69.4
CNC(=O)C1CN(C(=O)Nc2cc(C)ccc2C)CC12CCCC2 (centres undefined)	none
COC(=O)c1ccc(O)c2oc3cc(C)cc(O)c3c(=O)c12	none
O=C(NCc1cccnc1)c1nc2c(s1)CCCN2c1ncccn1	none
Cc1onc(C(=O)NC2CCCCC2)c1CN1CCOCC1	none
COc1ccccc1-c1cnn2c1NC(=O)CC2C(=O)Nc1ccc2c(c1)OCO2 (centres undefined)	none
